Screening results: PubChem BioAssay, National Center for Advancing Translational Sciences (NCATS)
The list is not random: actives were taken first. Their share in the collection is about 9.3%.
FLuc modulator: inhibits or activates purified firefly luciferase, miR-21 counter-screen. P08659. purified FLuc, Km substrates, luminescence inhibition. Potency, µM (highest dose often 57.5 µM), for inactives: top-dose activity change, negative = inhibition, usual class: inhibitors. 360,000 compounds, 6.9% hits;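 also: plate controls were vehicle for no effect and reference inhibitor for full effect; nearly all actives have a fitted effect of over 55% in size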
Target sequence (P08659 whole entry, looked up): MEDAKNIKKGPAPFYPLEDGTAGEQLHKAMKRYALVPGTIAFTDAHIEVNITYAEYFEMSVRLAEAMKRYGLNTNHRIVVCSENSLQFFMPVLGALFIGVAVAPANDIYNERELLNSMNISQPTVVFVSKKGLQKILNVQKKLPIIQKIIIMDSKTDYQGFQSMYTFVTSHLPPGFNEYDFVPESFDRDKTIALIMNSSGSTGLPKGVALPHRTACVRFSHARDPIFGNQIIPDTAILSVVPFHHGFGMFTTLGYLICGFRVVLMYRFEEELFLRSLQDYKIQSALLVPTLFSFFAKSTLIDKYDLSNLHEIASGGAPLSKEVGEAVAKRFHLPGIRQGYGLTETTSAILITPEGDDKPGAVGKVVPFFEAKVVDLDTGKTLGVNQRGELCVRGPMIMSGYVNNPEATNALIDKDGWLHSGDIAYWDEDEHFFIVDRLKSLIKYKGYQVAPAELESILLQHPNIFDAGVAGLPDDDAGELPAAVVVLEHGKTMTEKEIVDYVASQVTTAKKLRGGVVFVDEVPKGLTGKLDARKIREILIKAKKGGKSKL
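Purified P. pyralis luciferase, 10 nM final, with Km-level 10 uM D-luciferin and 10 uM ATP in 50 mM Tris acetate pH 7.5, 10 mM Mg acetate, 0.01% Tween-20, 0.05% BSA; 6-point qHTS titration about 60 µM downward; luminescence read.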
ELG1 DNA repair: blocks ELG1-dependent DNA repair in HEK293T cells | HEK293T ELG1-luciferase reporter, luminescence, 16 h; DNA damage induced by 5-fluorouridine | Potency, µM (top dose mostly 46.1 µM), inactives show at the highest dose activity change, negative = inhibition, most hits filed as inhibitors | 330,000 compounds, 2.3% hits | AID 504467; also: % is scaled to controls: 0 for no effect and ±100 for the full control effect; nearly all actives have a fitted effect of over 55% in size
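HEK293T cells expressing luciferase-tagged ELG1 (2,000/well) received 5-Fluorouridine plus compound or DMSO for 16 hr at 37 °C. Luciferase was read by ONE-Glo luminescence after 30 min at room temperature.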
Rab9 promoter act: activates the Rab9 promoter. Huh7 Rab9 promoter-luciferase reporter, luminescence, 24 h. Potency, µM (doses to about 9.22 µM), for the others: top-dose activation, negative = inhibition, usual class: activators. 320,000 compounds, 2.8% hits. AID 485297; also: % of control where 0% means no effect; nearly all actives have a fitted effect of over 60% in size
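Stable Rab9-luc Huh7, 1500 cells/well, 2 h settle; cmpd in DMSO, 24 h, 37 °C/5% CO2; luciferase reagent 10 min RT; luminescence.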
ELG1 genotox: inducers of genotoxicity in HEK293T ELG1-luciferase cells; HEK293T ELG1-luciferase reporter, luminescence, 16 h; 330,000 compounds, 1.3% hits; Potency, µM (doses to about 46 µM), for the others: at the top dose activity change, positive = activation, hits mostly activators; also: % of control where 0% means no effect; nearly all actives have a fitted effect of over 60% in size
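Quantitative HTS format in 1536-well plates. HEK293T ELG1-luciferase reporter cells receive test compound and are incubated 16 hr at 37 °C, 5% CO2; ONE-Glo added, 30 min room temperature, then luminescence read.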
NPC1 promoter act: activators of NPC1 promoter | Huh7 NPC1 promoter luciferase reporter, 24 h | Potency, µM (highest dose often 9.22 µM), inactives show top-dose activation, hits mostly activators | 320,000 compounds, 2.4% hits; also: % of control where 0% means no effect; nearly all actives have a fitted effect of over 60% in size
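In 1536-well qHTS, Huh7 cells harboring an NPC1 promoter–luciferase construct received compound for 24 h; activation was quantified by luminescence following luciferase reagent addition.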
SMN2 splice enh: enhancers of SMN2 splice variant expression | Potency, µM (doses to about 46.1 µM), inactives show at the highest dose activity change, positive = activation, hits mostly activators | HEK293 SMN2-luciferase splicing reporter, luminescence, 30-36 h | 210,000 compounds, 2.8% hits; also: % of control where 0% means no effect; nearly all actives have a fitted effect of over 55% in size
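HEK293 cells carry an SMN2 […]–luciferase reporter in which exon 7 inclusion puts luciferase in frame. Cells were plated 10-12 h before compound addition, then incubated 30-36 h at 37C. ONE-Glo luminescence was read; sodium butyrate at 4.5 mM final served as control.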
* = called active by the depositor. Calls follow the shape of the dose curve; as a rule, active = well fitted curve in the direction sought with a large enough effect; inconclusive = small, poorly fitted or top-dose-only effect, or another doubt; inactive = no such curve, though single readings can be large; an effect the other way counts as inactive or inconclusive. Potency is read from the fitted curve at half-maximal effect.

What do the screens show for `CC(=O)c1ccc(NC(=O)Cn2nc(C)cc2C)cc1`?
FLuc modulator: 0%; ELG1 DNA repair: 0%; Rab9 promoter act: 0%; ELG1 genotox: 1%; NPC1 promoter act: -5%; SMN2 splice enh: -1%

Results for [O-]/[N+](=C\c1ccncc1)c1ccc(Br)cc1 ?
FLuc modulator: 8.5µM*; ELG1 DNA repair: inconclusive; Rab9 promoter act: inconclusive; ELG1 genotox: inconclusive; NPC1 promoter act: inconclusive

Results for O=C(Cn1nnc(-c2ccccc2F)n1)Nc1ccc2c(c1)OCO2 ?
FLuc modulator: -2%; ELG1 DNA repair: 3%; Rab9 promoter act: 3%; ELG1 genotox: 10%; NPC1 promoter act: 0%; SMN2 splice enh: 4%

How did COc1ccc(/C=C/C(=O)NC(=S)N2CCN(C)CC2)cc1 do in these assays?
FLuc modulator: inconclusive; ELG1 DNA repair: inconclusive; Rab9 promoter act: -1%; ELG1 genotox: 12%; NPC1 promoter act: -2%; SMN2 splice enh: 2%

Results for COc1cccc(-c2nnc3sc(C4CCCCC4)nn23)c1 ?
FLuc modulator: -16%; ELG1 DNA repair: 4.6µM*; Rab9 promoter act: 13%; ELG1 genotox: -10%; NPC1 promoter act: 17%; SMN2 splice enh: -2%

Results for O=C(NNc1ccccn1)C(=O)NNS(=O)(=O)c1ccc(F)cc1 ?
FLuc modulator: -5%; ELG1 DNA repair: 21µM*; Rab9 promoter act: -7%; ELG1 genotox: 0%; NPC1 promoter act: -1%; SMN2 splice enh: -5%

How did COCCCC1CCN(C(=O)c2cc(COc3cc(C)ccc3C)on2)CC1 do in these assays?
FLuc modulator: 12µM*; ELG1 DNA repair: inconclusive; Rab9 promoter act: 3.5µM*; ELG1 genotox: inconclusive; NPC1 promoter act: 2.5µM*

Results for CCOc1ccc2nc(N3CCN(C(=O)CS(=O)(=O)c4ccc(F)cc4)CC3)sc2c1 ?
FLuc modulator: 3µM*

What do the screens show for `CN(C)S(=O)(=O)c1cccc(C(=O)Nc2cc3c(cc2C(=O)O)OCCCO3)c1`?
FLuc modulator: 6µM*; ELG1 DNA repair: -2%; Rab9 promoter act: 7%; ELG1 genotox: 8%; NPC1 promoter act: 16%

What do the screens show for `CC(C)Cc1cc(C(=O)Nc2cccnc2)no1`?
FLuc modulator: 5.4µM*; ELG1 DNA repair: inconclusive; Rab9 promoter act: inconclusive; ELG1 genotox: 10µM*; NPC1 promoter act: 0%; SMN2 splice enh: -4%

Results for O=C(C[n+]1cccc(NC(=O)c2ccccc2)c1)c1ccc(NC(=O)c2ccccc2)cc1 ?
FLuc modulator: -2%; ELG1 DNA repair: 12%; Rab9 promoter act: 1%; ELG1 genotox: 0%; NPC1 promoter act: -2%; SMN2 splice enh: 1%

What do the screens show for `Cc1ccc(C)c(NC(=O)CCC(=O)N/N=C/c2ccc3c(c2)OCO3)c1`?
FLuc modulator: 11µM*; ELG1 DNA repair: -12%; Rab9 promoter act: -2%; ELG1 genotox: 2%; NPC1 promoter act: 0%

What do the screens show for `O=C(O)c1ccc(-n2cc(C(=O)c3ccccc3O)cn2)cc1`?
FLuc modulator: 15µM*; ELG1 DNA repair: inconclusive; Rab9 promoter act: 12%; ELG1 genotox: -12%; NPC1 promoter act: 10%

How did CCCC(=O)Nc1ccc(-c2cnc(-c3ccc(NC(=O)CCC)cc3)nc2)cc1 do in these assays?
FLuc modulator: 9%; ELG1 DNA repair: 0%; Rab9 promoter act: 2%; ELG1 genotox: 4%; NPC1 promoter act: -4%

What do the screens show for `CCC(=O)N/C(N)=N/c1nc(C)c2cc(OC)ccc2n1`?
FLuc modulator: 11µM*; ELG1 DNA repair: inconclusive; Rab9 promoter act: 23%; ELG1 genotox: 10µM*; NPC1 promoter act: -1%; SMN2 splice enh: inconclusive

How did NC(=O)c1ccccc1NC(=O)c1ccc(-c2ccc(Br)cc2)o1 do in these assays?
SMN2 splice enh: 14%

Results for Cc1cccc(NC(=O)CS(=O)(=O)c2nc(-c3ccccc3)cn2-c2cccc(Cl)c2)c1C ?
FLuc modulator: 4%; SMN2 splice enh: 28%

What do the screens show for `CCN(CC(=O)Nc1ccccc1OC)C(=O)CN1C(=O)NC2(CCCC2)C1=O`?
FLuc modulator: 5%; ELG1 DNA repair: 15%; Rab9 promoter act: 4%; ELG1 genotox: 10%; NPC1 promoter act: 0%

How did Cc1nn(Cc2ccc(F)cc2)c(C)c1NC(=O)c1noc2c1CCCCC2 do in these assays?
FLuc modulator: 1%; ELG1 DNA repair: 18µM*; Rab9 promoter act: -3%; ELG1 genotox: -19%; NPC1 promoter act: -4%; SMN2 splice enh: -39%

How did COc1ccccc1NS(=O)(=O)c1ccc(N2CCOCC2)c(N)c1 do in these assays?
ELG1 DNA repair: -2%; ELG1 genotox: -3%

How did COc1ccc(NS(=O)(=O)c2cc(NC(=O)c3cc(=O)c4ccccc4o3)ccc2OC)cc1 do in these assays?
FLuc modulator: -1%; ELG1 DNA repair: 4%; Rab9 promoter act: -2%; ELG1 genotox: -7%; NPC1 promoter act: -25%; SMN2 splice enh: -36%

How did CCOCc1nnc(NC(=O)c2cccc(OC)c2)s1 do in these assays?
FLuc modulator: inconclusive; ELG1 DNA repair: inconclusive; Rab9 promoter act: 13%; ELG1 genotox: 13%; NPC1 promoter act: 15%; SMN2 splice enh: inconclusive

Results for CCc1nnc(NS(=O)(=O)c2ccc(NS(=O)(=O)c3ccccc3[N+](=O)[O-])cc2)s1 ?
FLuc modulator: -3%; ELG1 DNA repair: -14%; Rab9 promoter act: 3%; ELG1 genotox: -1%; NPC1 promoter act: 0%

Results for Cc1ccc(C(=O)C[n+]2ccc(Cc3ccccc3)cc2)cc1 ?
FLuc modulator: -3%; ELG1 DNA repair: 7.3µM*; Rab9 promoter act: 3%; ELG1 genotox: -9%; NPC1 promoter act: -12%; SMN2 splice enh: -72%

What do the screens show for `CCC(=O)NCCc1nc2cc(NC(=O)Nc3ccccc3)ccc2n1C`?
FLuc modulator: 5.4µM*; ELG1 DNA repair: inconclusive; Rab9 promoter act: 1.6µM*; ELG1 genotox: inconclusive; NPC1 promoter act: 1.1µM*

How did CCC1CCCCN1C(=O)CSc1nnc(-c2cccs2)o1 (stereo unspecified) do in these assays?
FLuc modulator: 17µM*; ELG1 DNA repair: inconclusive; Rab9 promoter act: 3.2µM*; ELG1 genotox: 6.5µM*; NPC1 promoter act: inconclusive; SMN2 splice enh: inconclusive
